The text below walks through data of PubChem BioAssay (NCI).

SMILES strings stand for the structures. Where “and” joins values, the source holds several entries; their conditions need not be identical. Identical values can stand only once. This is part of a sample that, as a whole, favours compounds with a hit. Of some 79,000 tested, about 15% had one in any assay. Where a structure was tested more than once in an assay, its records may differ in their call. Calls of active or inactive are those of the source. No stated cut-off is given here; in the data, active means growth inhibition above about 70%; inactive means the rest.

Assay [1] in a line: NCI Yeast Anticancer Drug Screen. Data for the rad50 strain (AID 155).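 Further: 0% = growth of vehicle-only cultures of the same strain.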 The following applies: S. cerevisiae rad50 strain growth inhibition, stronger effect = higher value. In a few lines: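 Inhibition values express reduced yeast growth in compound-treated cultures relative to vehicle-treated controls.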
Assay [2] in a line: NCI Yeast Anticancer Drug Screen. Data for the mec2-1 strain (AID 157). The following applies: S. cerevisiae mec2-1 strain, stronger effect = higher value. The procedure, abridged: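 Readout is yeast growth inhibition, normalised to vehicle-treated controls, in the mec2-1 strain exposed to compound.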
The nature of assay [3]: NCI Yeast Anticancer Drug Screen. Data for the sgs1 mgt1 strain (AID 161).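 Further: 0% = growth of cultures given vehicle only.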 As to conditions: S. cerevisiae sgs1 mgt1 strain, stronger effect = higher value. In a few lines: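 Growth of a repair-deficient yeast mutant was monitored after compound treatment and expressed as inhibition relative to vehicle-treated cultures.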
A short description of assay [4]: NCI Yeast Anticancer Drug Screen. Data for the cln2 rad14 strain (AID 165).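 Further: 0% = growth equal to vehicle treated cultures.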 As to conditions: S. cerevisiae cln2 rad14 strain, stronger effect = higher value. The procedure, abridged: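 Relative to vehicle controls, growth inhibition of compound-treated cln2 rad14 yeast was recorded.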
Assay [5] in a line: NCI Yeast Anticancer Drug Screen. Data for the bub3 strain (AID 167). The following applies: S. cerevisiae bub3 mutant strain, stronger effect = higher value. In a few lines: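 Steps: expose the mutant yeast strain to compound; grow alongside vehicle-treated cultures; measure growth; express inhibition against the vehicle cultures.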
Assay [6] can be described thus: NCI Yeast Anticancer Drug Screen. Data for the mlh1 rad18 strain (AID 175). The following applies: S. cerevisiae mlh1 rad18 strain growth inhibition, stronger effect = higher value. The procedure, abridged: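 Test agents were incubated with a yeast strain of defined genotype (DNA damage repair defect). Inhibition of growth was derived by comparison with vehicle-exposed cultures.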

[7] abbreviates: at 5.0 µM (retest, dose inferred, filed as 0.5).
The mark [8] stands for this setting: at 50.0 µM (retest, dose inferred, filed as 5.0).

`CCC[CH2][Sn]1([CH2]CCC)[O]CC(CN2CCCC2)[O]1` (configuration not stated): the growth inhibition is 30% (inactive) in assay [1] (setting [7]); 96% (active) in assay [1] (setting [8]); 83.8% (active) in assay [1] (at 50.0 µM); 28% (inactive) in assay [2] (setting [7]); 98% (active) in assay [2] (setting [8]); 87.3% (active) in assay [2] (at 50.0 µM). In addition, the growth inhibition in assay [3] (setting [7]) is 46% (inactive); in assay [3] (setting [8]), 97% (active); in assay [3] (at 50.0 µM), 84.2% (active); in assay [4] (setting [7]) it was 26% (inactive); in assay [4] (setting [8]), 95% (active); in assay [4] (at 50.0 µM) it was 82.3% (active). Besides, the growth inhibition was 36% (inactive) in assay [5] (setting [7]); 97% (active) in assay [5] (setting [8]); 86.9% (active) in assay [5] (at 50.0 µM); 48% (inactive) in assay [6] (setting [7]); 97% (active) in assay [6] (setting [8]); 82.2% (active) in assay [6] (at 50.0 µM).

Regarding `[O]=[Sb]([OH])([OH])[c]1ccccc1`, the growth inhibition was 95% (active) in assay [1] (setting [7]); 98% (active) in assay [1] (setting [8]); 99.5% (active) and -13.8% (inactive) in assay [1] (at 50.0 µM); 91% (active) in assay [2] (setting [7]); 99% (active) in assay [2] (setting [8]); 99.5% (active) and -26.9% (inactive) in assay [2] (at 50.0 µM). For the same compound, the growth inhibition in assay [3] (setting [7]) is 94% (active); in assay [3] (setting [8]), 99% (active); in assay [3] (at 50.0 µM) it was 99.2% (active) and 28.1% (inactive); in assay [4] (setting [7]), 94% (active); in assay [4] (setting [8]), 98% (active); in assay [4] (at 50.0 µM), 99.4% (active) and 23% (inactive). Further, the growth inhibition in assay [5] (setting [7]) is 93% (active); in assay [5] (setting [8]), 98% (active); in assay [5] (at 50.0 µM), 99.3% (active) and 17.1% (inactive); in assay [6] (setting [7]) it was 94% (active); in assay [6] (setting [8]), 98% (active); in assay [6] (at 50.0 µM) it was 99.2% (active) and 6.5% (inactive).

On to `CC(=O)OC1CCC2(C)C3=C(CCC2C1(C)C)C1(C)CCC(C(C)CCC2NC2(C)C)C1(C)CC3` (configuration not stated), for which the growth inhibition in assay [1] (setting [7]) is -22% (inactive); in assay [1] (setting [8]), 86% (active); in assay [1] (at 50.0 µM), 22.6% (inactive); in assay [2] (setting [7]) it was 3% (inactive); in assay [2] (setting [8]), 66% (inactive); in assay [2] (at 50.0 µM) it was 2.5% (inactive). For the same compound, the growth inhibition in assay [3] (setting [7]) was 23% (inactive); in assay [3] (setting [8]) it was 98% (active); in assay [3] (at 50.0 µM), 95.8% (active); in assay [4] (setting [7]), 2% (inactive); in assay [4] (setting [8]) it was 23% (inactive); in assay [4] (at 50.0 µM), -29.1% (inactive). The growth inhibition is -1% (inactive) in assay [5] (setting [7]); 79% (active) in assay [5] (setting [8]); 10.8% (inactive) in assay [5] (at 50.0 µM); 6% (inactive) in assay [6] (setting [7]); 84% (active) in assay [6] (setting [8]); 11.2% (inactive) in assay [6] (at 50.0 µM).

For the compound `CN(C)CC(Cl)CCl` (configuration not stated), the growth inhibition is 19% (inactive) in assay [1] (setting [7]); 86% (active) in assay [1] (setting [8]); 88.9% (active) in assay [1] (at 50.0 µM); -1% (inactive) in assay [2] (setting [7]); 71% (active) in assay [2] (setting [8]); 80.2% (active) in assay [2] (at 50.0 µM). For the same compound, the growth inhibition in assay [3] (setting [7]) was 14% (inactive); in assay [3] (setting [8]), 75% (active); in assay [3] (at 50.0 µM), 43.5% (inactive); in assay [4] (setting [7]) it was -4% (inactive); in assay [4] (setting [8]), 64% (inactive); in assay [4] (at 50.0 µM), 55.9% (inactive). In addition, the growth inhibition in assay [5] (setting [7]) was -8% (inactive); in assay [5] (setting [8]), 8% (inactive); in assay [5] (at 50.0 µM) it was 9.25% (inactive); in assay [6] (setting [7]), 15% (inactive); in assay [6] (setting [8]) it was 82% (active); in assay [6] (at 50.0 µM), 49.5% (inactive).

Turning to `ClC1=C(Cl)C2(Cl)C(C3CO3)CC1(Cl)C2(Cl)Cl` (configuration not stated), the growth inhibition in assay [1] (setting [7]) was 0% (inactive); in assay [1] (setting [8]), 10% (inactive); in assay [1] (at 50.0 µM), 76.1% (active); in assay [2] (setting [7]), -1% (inactive); in assay [2] (setting [8]), 11% (inactive); in assay [2] (at 50.0 µM), 69.3% (inactive). In addition, the growth inhibition in assay [3] (setting [7]) is -2% (inactive); in assay [3] (setting [8]) it was 12% (inactive); in assay [3] (at 50.0 µM) it was 90.8% (active); in assay [4] (setting [7]), -12% (inactive); in assay [4] (setting [8]), -13% (inactive); in assay [4] (at 50.0 µM), 34.4% (inactive). In addition, the growth inhibition in assay [5] (setting [7]) is 4% (inactive); in assay [5] (setting [8]) it was 28% (inactive); in assay [5] (at 50.0 µM) it was 89.7% (active); in assay [6] (setting [7]), 0% (inactive); in assay [6] (setting [8]) it was 18% (inactive); in assay [6] (at 50.0 µM), 55.9% (inactive).

Regarding `C/C(=N\N)C(CN1CCCCC1)C(c1ccccc1)c1c(O)c2ccccc2oc1=O` (configuration not stated), the growth inhibition in assay [1] (setting [7]) is 3% (inactive); in assay [1] (setting [8]) it was 3% (inactive); in assay [1] (at 50.0 µM), 79.8% (active); in assay [2] (setting [7]), 1% (inactive); in assay [2] (setting [8]), 1% (inactive); in assay [2] (at 50.0 µM), 63.8% (inactive). The growth inhibition in assay [3] (setting [7]) is 3% (inactive); in assay [3] (setting [8]), 3% (inactive); in assay [3] (at 50.0 µM), 81.7% (active); in assay [4] (setting [7]) it was 4% (inactive); in assay [4] (setting [8]), 4% (inactive); in assay [4] (at 50.0 µM), 74% (active). Moreover, the growth inhibition in assay [5] (setting [7]) is 3% (inactive); in assay [5] (setting [8]) it was 3% (inactive); in assay [5] (at 50.0 µM), 76.3% (active); in assay [6] (setting [7]), 8% (inactive); in assay [6] (setting [8]), 8% (inactive); in assay [6] (at 50.0 µM), 80% (active).

`C[CH2][Sn]([Cl])([CH2]C)[O][Sn]([Cl])([CH2]C)[CH2]C`: the growth inhibition in assay [1] (setting [7]) was 6% (inactive); in assay [1] (setting [8]), 90% (active); in assay [1] (at 50.0 µM), 85.2% (active); in assay [2] (setting [7]) it was 4% (inactive); in assay [2] (setting [8]) it was 89% (active); in assay [2] (at 50.0 µM), 96.2% (active). For the same compound, the growth inhibition in assay [3] (setting [7]) is 6% (inactive); in assay [3] (setting [8]), 94% (active); in assay [3] (at 50.0 µM) it was 72.2% (active); in assay [4] (setting [7]), -3% (inactive); in assay [4] (setting [8]), 86% (active); in assay [4] (at 50.0 µM) it was 95% (active). Moreover, the growth inhibition in assay [5] (setting [7]) is 6% (inactive); in assay [5] (setting [8]), 88% (active); in assay [5] (at 50.0 µM), 96.7% (active); in assay [6] (setting [7]) it was 8% (inactive); in assay [6] (setting [8]), 83% (active); in assay [6] (at 50.0 µM) it was 84.9% (active).

With `C[CH2][Pb]([CH2]C)([CH2]C)[n]1cnc2ccccc21`, the growth inhibition was 4% (inactive) in assay [1] (setting [7]); 87% (active) in assay [1] (setting [8]); 66% (inactive) in assay [1] (at 50.0 µM); 2% (inactive) in assay [2] (setting [7]); 98% (active) in assay [2] (setting [8]); 74% (active) in assay [2] (at 50.0 µM). Moreover, the growth inhibition is 5% (inactive) in assay [3] (setting [7]); 97% (active) in assay [3] (setting [8]); 82.2% (active) in assay [3] (at 50.0 µM); -3% (inactive) in assay [4] (setting [7]); 62% (inactive) in assay [4] (setting [8]); 41.8% (inactive) in assay [4] (at 50.0 µM). For the same compound, the growth inhibition was 2% (inactive) in assay [5] (setting [7]); 97% (active) in assay [5] (setting [8]); 80.3% (active) in assay [5] (at 50.0 µM); 4% (inactive) in assay [6] (setting [7]); 98% (active) in assay [6] (setting [8]); 79% (active) in assay [6] (at 50.0 µM).

Take `CC(=O)OC1CCC2(C)C(CCC3C4=CCC(C5=CC(=O)OC5)C4(C)CCC32)C1` (configuration not stated): the growth inhibition in assay [1] (setting [7]) was 3% (inactive); in assay [1] (setting [8]), -33% (inactive); in assay [1] (at 50.0 µM), 82.8% (active); in assay [2] (setting [7]), -1% (inactive); in assay [2] (setting [8]), 14% (inactive); in assay [2] (at 50.0 µM), 81.8% (active). For the same compound, the growth inhibition in assay [3] (setting [7]) was 5% (inactive); in assay [3] (setting [8]) it was 55% (inactive); in assay [3] (at 50.0 µM), 91.3% (active); in assay [4] (setting [7]) it was 12% (inactive); in assay [4] (setting [8]), 11% (inactive); in assay [4] (at 50.0 µM), 65.3% (inactive). Further, the growth inhibition in assay [5] (setting [7]) was 0% (inactive); in assay [5] (setting [8]) it was 4% (inactive); in assay [5] (at 50.0 µM), 67.5% (inactive); in assay [6] (setting [7]), 3% (inactive); in assay [6] (setting [8]) it was -8% (inactive); in assay [6] (at 50.0 µM) it was 77.8% (active).
